# Experimental data taken from PubChem BioAssay AID1159580 (chemical genetic matrix, 2015).
# “And” between values parts separate entries of the source, which are not always exact repeats. Identical values can stand only once. The campaign covered roughly 5,500 compounds. About 2,000 (36%) were called active. Not shown: some 18% with an inconclusive outcome. No stated cut-off is given here; in the data, active means normalized growth mostly below about 0.91 (no sharp cut-off); inconclusive means no clear call, values can overlap the other calls; inactive means mostly above about 0.92. Some of the results follow.
# Assay: chemical genetic growth profiling, strain panel (AID 1159580);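 further: tested at 20 µM; growth read once vehicle control cultures reached saturation at 30 °C; 1 = growth at the plate median or of vehicle wells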
# Conditions: S. cerevisiae deletion strains, growth OD
structure (smiles),measurement,setting,value
CC(C)=CCCC(C)[C@@H]1CC[C@]2(C)C3=C(CC[C@@]12C)C1(C)CC[C@H](O)C(C)(C)C1CC3 (stereo partly drawn),normalized growth,"locus YAL021C, strain ccr4, stronger effect = lower value",1.04 (inactive)
same,normalized growth,"locus YAL026C, strain drs2, stronger effect = lower value",1.04 (inactive)
same,normalized growth,"locus YAL030W, strain snc1, stronger effect = lower value",1.07 [resistant] (active)
same,normalized growth,"locus YBL061C, strain skt5, stronger effect = lower value",1.08 (inactive)
same,normalized growth,"locus YBR009C, strain hhf1, stronger effect = lower value",1.01 (inactive)
same,normalized growth,"locus YBR021W, strain FUR4, stronger effect = lower value",0.941 (inactive)
same,normalized growth,"locus YBR023C, strain chs3, stronger effect = lower value",1.08 (inactive)
same,normalized growth,"locus YBR171W, strain sec66, stronger effect = lower value",1.06 (inactive)
same,normalized growth,"locus YBR229C, strain ROT2, stronger effect = lower value",1.08 (inactive)
same,normalized growth,"locus YBR231C, strain swc5, stronger effect = lower value",1.09 [resistant] (active)
same,normalized growth,"locus YBR279W, strain paf1, stronger effect = lower value",1.07 [resistant] (active)
same,normalized growth,"locus YCL011C, strain gbp2, stronger effect = lower value",1.07 (inactive)
same,normalized growth,"locus YCL016C, strain dcc1, stronger effect = lower value",1.03 (inactive)
same,normalized growth,"locus YCL029C, strain bik1, stronger effect = lower value",1 (inactive)
same,normalized growth,"locus YCL061C, strain MRC1, stronger effect = lower value",1.06 (inactive)
same,normalized growth,"locus YCL069W, strain vba3, stronger effect = lower value",1.07 (inactive)
same,normalized growth,"locus YCR088W, strain abp1, stronger effect = lower value",1.08 [resistant] (active)
same,normalized growth,"locus YDL005C, strain med2, stronger effect = lower value",1.04 (inactive)
same,normalized growth,"locus YDL035C, strain GPR1, stronger effect = lower value",0.886 (inactive)
same,normalized growth,"locus YDL040C, strain nat1, stronger effect = lower value",1.08 [resistant] (active)
same,normalized growth,"locus YDL074C, strain BRE1, stronger effect = lower value",1.34 [resistant] (active)
same,normalized growth,"locus YDL101C, strain DUN1, stronger effect = lower value",1.02 (inactive)
same,normalized growth,"locus YDL185W, strain tfp1, stronger effect = lower value",1.01 (inactive)
same,normalized growth,"locus YDL192W, strain arf1, stronger effect = lower value",1.02 (inactive)
same,normalized growth,"locus YDR001C, strain nth1, stronger effect = lower value",1.07 (inactive)
same,normalized growth,"locus YDR069C, strain doa4, stronger effect = lower value",1.03 (inactive)
same,normalized growth,"locus YDR101C, strain arx1, stronger effect = lower value",0.967 (inactive)
same,normalized growth,"locus YDR137W, strain rgp1, stronger effect = lower value",0.774 (active)
same,normalized growth,"locus YDR159W, strain sac3, stronger effect = lower value",1.05 (inactive)
same,normalized growth,"locus YDR162C, strain NBP2, stronger effect = lower value",0.913 (inactive)
same,normalized growth,"locus YDR195W, strain ref2",1.13 (inactive)
same,normalized growth,"locus YDR297W, strain sur2, stronger effect = lower value",1.07 (inactive)
same,normalized growth,"locus YDR318W, strain mcm21, stronger effect = lower value",1.01 (inactive)
same,normalized growth,"locus YDR334W, strain swr1, stronger effect = lower value",1.05 (inactive)
same,normalized growth,"locus YDR335W, strain msn5, stronger effect = lower value",1.02 (inactive)
same,normalized growth,"locus YDR388W, stronger effect = lower value",1.03 (inactive)
same,normalized growth,"locus YDR392W, strain spt3, stronger effect = lower value",1.02 (inactive)
same,normalized growth,"locus YDR502C, strain sam2, stronger effect = lower value",0.989 (inactive)
same,normalized growth,"locus YEL003W, strain gim4, stronger effect = lower value",1.02 (inactive)
same,normalized growth,"locus YEL037C, strain rad23, stronger effect = lower value",1.06 (inactive)
same,normalized growth,"locus YEL061C, strain CIN8 (second series), stronger effect = lower value",1.06 (inactive)
same,normalized growth,"locus YER015W, strain faa2, stronger effect = lower value",1.08 [resistant] (active)
same,normalized growth,"locus YER016W, strain bim1, stronger effect = lower value",1.07 (inactive)
same,normalized growth,"locus YER110C, stronger effect = lower value",1.05 (inactive)
same,normalized growth,"locus YER111C, strain swi4, stronger effect = lower value",1.08 (inactive)
same,normalized growth,"locus YER155C, strain BEM2 (second series), stronger effect = lower value",1.09 (inactive)
same,normalized growth,"locus YER155C, strain BEM2, stronger effect = lower value",1.1 [resistant] (active)
same,normalized growth,"locus YER167W, strain BCK2, stronger effect = lower value",1.08 (inactive)
same,normalized growth,"locus YFR010W, strain ubp6, stronger effect = lower value",1 (inactive)
same,normalized growth,"locus YGL078C, strain dbp3, stronger effect = lower value",0.889 (active)
same,normalized growth,"locus YGL086W, strain mad1, stronger effect = lower value",1 (inactive)
same,normalized growth,"locus YGL167C, strain pmr1, stronger effect = lower value",1.08 (inactive)
same,normalized growth,"locus YGL173C, strain kem1, stronger effect = lower value",1.02 (inactive)
same,normalized growth,"locus YGL227W, strain vid30, stronger effect = lower value",1.07 (inactive)
same,normalized growth,"locus YGL240W, strain doc1, stronger effect = lower value",1.02 (inactive)
same,normalized growth,"locus YGL248W, strain PDE1, stronger effect = lower value",1.01 (inactive)
same,normalized growth,"locus YGL253W, strain hxk2, stronger effect = lower value",1.04 (inactive)
same,normalized growth,"locus YGR078C, strain PAC10, stronger effect = lower value",1.13 (inactive)
same,normalized growth,"locus YGR135W, strain pre9, stronger effect = lower value",0.996 (inactive)
same,normalized growth,"locus YGR252W, strain gcn5, stronger effect = lower value",0.985 (inactive)
same,normalized growth,"locus YHR013C, strain ard1, stronger effect = lower value",1.15 (inactive)
same,normalized growth,"locus YHR027C, strain rpn1, stronger effect = lower value",1.06 (inactive)
same,normalized growth,"locus YHR030C, strain SLT2, stronger effect = lower value",1.1 [resistant] (active) and 0.945 (inactive)
same,normalized growth,"locus YHR079C, strain IRE1 (second series), stronger effect = lower value",1.05 (inactive)
same,normalized growth,"locus YHR079C, strain IRE1, stronger effect = lower value",0.877 (inactive)
same,normalized growth,"locus YHR094C, strain hxt1, stronger effect = lower value",1.07 (inactive)
same,normalized growth,"locus YHR129C, strain ARP1, stronger effect = lower value",1.06 (inactive)
same,normalized growth,"locus YHR142W, strain chs7, stronger effect = lower value",1.03 (inactive)
same,normalized growth,"locus YHR200W, strain rpn10, stronger effect = lower value",1.01 (inactive)
same,normalized growth,"locus YIL066C, strain RNR3, stronger effect = lower value",1.03 (inactive)
same,normalized growth,"locus YIL073C, strain SPO22, stronger effect = lower value",1.43 [resistant] (active)
same,normalized growth,"locus YIL125W, strain kgd1, stronger effect = lower value",1.01 (inactive)
same,normalized growth,"locus YIR030C, strain dcg1, stronger effect = lower value",1.06 (inactive)
same,normalized growth,"locus YJL092W, strain hpr5, stronger effect = lower value",1.08 (inactive)
same,normalized growth,"locus YJL095W, strain BCK1 (second series), stronger effect = lower value",1.08 [resistant] (active)
same,normalized growth,"locus YJL095W, strain BCK1, stronger effect = lower value",1.14 (inactive) and 0.943 (inactive)
same,normalized growth,"locus YJL115W, strain asf1, stronger effect = lower value",1.06 (inactive)
same,normalized growth,"locus YJL129C, strain trk1, stronger effect = lower value",1.08 (inactive)
same,normalized growth,"locus YJL134W, strain LCB3, stronger effect = lower value",1.07 [resistant] (active)
same,normalized growth,"locus YJL154C, strain vps35, stronger effect = lower value",1.08 (inactive)
same,normalized growth,"locus YJL164C, strain tpk1, stronger effect = lower value",1.02 (inactive)
same,normalized growth,"locus YJL166W, strain qcr8, stronger effect = lower value",1.03 (inactive)
same,normalized growth,"locus YJL168C, strain set2, stronger effect = lower value",1.1 [resistant] (active)
